Active and inactive are the calls of the source. The call rests on the fitted dose curve; in most records, active means well fitted curve in the direction sought with a large enough effect in the repeat runs; inconclusive means weak or mixed curves; inactive means flat fitted curve, though single readings scatter.
Assay: qHTS assay to test for compound auto fluorescence at 535 nm (green) in HepG2 cells (AID 720675)
Settings: green autofluorescence 485/535 nm, 1 h; series mostly up to 91.3 µM; fluorescence, % of fluorescein control: at the top concentration
Text: National Center for Advancing Translational Sciences [NCATS]
NIH Chemical Genomics Center [NCGC]
U.S. Environmental Protection Agency [EPA]
National Institutes of Environmental Health Sciences [NIEHS]
National Toxicology Program [NTP]
U.S. Food and Drug Administration [FDA]
Compound auto fluorescence often interferes with screening of the compound library against various biological targets and signaling pathways. Some of these compounds may have fluorophoric properties. Such properties may interfere with the assay outputs resulting in false positives and/or negatives. To decrease such complications and ensure the compound activities are relevant in terms of biological response, the Tox21 10K compound library was screened for auto fluorescence.
From the fluorophores used as reporter signals in our screening assays, the auto fluorescence equivalencies of compounds against three fluorophores have been evaluated: Triamterene, Fluorescein and Rose Bengal sodium for blue, green and red fluorescence, respectively. The fluorescence intensities were measured using Excitation/Emission wavelengths at 405/460nm, 485/535nm and 540/590nm for blue, green and red labels, respectively. This assay includes the green fluorescence data.
Tox21 Assay Protocol Summary:
2,000 HepG2 cells in 5 uL of culture medium (MEM containing 10% FBS) per well were dispensed into black wall/clear bottom 1536-well plates using a Multidrop Combi Dispenser (ThermoFisher Scientific, Waltham, MA). The assay plates were incubated overnight at 37 C to allow cell attachment to the well bottom, followed by the transfer of 23 nL compound or DMSO vehicle by a pintool work station (Kalypsys , San Diego, CA). After the assay plates were incubated for 1 hr at 37 C and 5% CO2, fluorescence intensities in the assay plates were measured by an Envision (PerkinElmer, Shelton, CT) plate reader using three labels for measuring blue, green and red fluorescence at […] 460, 535 and 590 nm respectively.
On the % scale 0 is the no-effect control and ±100 the full control effect.

SMILES	fluorescence, % of fluorescein control	outcome
O=[N+]([O-])c1cccc(O)c1	-0.0734% (inactive)	–
COCC(=O)N(c1c(C)cccc1C)N1CCOC1=O	-0.121% (inactive)	–
CCOP(=S)(Oc1cnc(C(C)(C)C)nc1)OC(C)C (stereo not given)	0.0338% (inactive)	–
Cc1cc(C)c(C(=O)P(=O)(C(=O)c2c(C)cc(C)cc2C)c2ccccc2)c(C)c1	0.0459% (inactive)	–
ClCCOCOCCCl	-0.101% [at 95.7 µM] (inactive)	–
NC(=S)C(N)=S	0.13% (inactive)	–
CCC1(c2ccccc2)C(=O)NC(=O)NC1=O	–	inactive
CCCCOC(=O)c1ccccc1N	0.0612% (inactive)	–
COc1ccc2c(c1OC)CN1CCc3cc4c(cc3C1C2)OCO4 (stereo not given)	-0.0763% [at 18.6 µM] (inactive)	–
CCC(Cl)[N+](=O)[O-] (stereo not given)	0.0951% [at 95.7 µM] (inactive)	–
N#Cc1c(Cl)cccc1Cl	-0.0418% (inactive)	–
CCN(Cc1ccc(Cl)nc1)/C(=C/[N+](=O)[O-])NC	-0.0217% [at 46 µM] (inactive)	–
C[C@]12CC[C@H]3[C@@H](CC=C4C[C@@H](O)CC[C@@]43C)[C@@H]1CC[C@@H]2O	0.0002% [at 46 µM] (inactive)	–
CC(C)(C)OC(=O)c1ncn2c1[C@@H]1CCCN1C(=O)c1c(Br)cccc1-2	-0.0708% [at 46 µM] (inactive)	–
CC(C=O)Cc1ccc2c(c1)OCO2 (stereo not given)	0.0031% (inactive)	–
CCSC(=O)N(CC)C1CCCCC1	0.131% (inactive)	–
Cc1cc(C)nc(Nc2ccccc2)n1	0.002% (inactive)	–
CCN(CC)C(=O)[C@@H]1C=C2c3cccc4[nH]cc(c34)C[C@H]2N(C)C1	–	inactive
CCOP(=S)(OCC)SCSP(=S)(OCC)OCC	0.199% (inactive)	–
CC(CC(C#N)(c1ccccc1)c1ccccc1)N(C)C (stereo not given)	-0.0417% (inactive)	–

SMILES	fluorescence, % of fluorescein control	outcome
CCN(CC)CCOC(=O)C(C)(c1ccccc1)c1ccccc1	-0.154% [at 46 µM] (inactive)	–
CCCSC(=O)Cl	0.16% (inactive)	–
OC(c1ccc(F)cc1)(c1cncnc1)c1ccccc1Cl (stereo not given)	-0.0377% (inactive)	–
CCNc1nc(NC(C)C)nc(OC)n1	-0.002% (inactive)	–
COc1cc2c(cc1OC)[C@@]13CCN4CC5=CCO[C@H]6CC(=O)N2[C@H]1[C@H]6[C@H]5C[C@H]43	–	inactive
CC(Oc1ccc(Oc2ncc(C(F)(F)F)cc2Cl)cc1)C(=O)O (stereo not given)	-0.0432% (inactive)	–
COP(=S)(OC)Oc1ccc(S(N)(=O)=O)cc1	-0.0057% [at 46 µM] (inactive)	–
ClC(Cl)(Cl)C(Cl)(Cl)Cl	0.123% [at 95.7 µM] (inactive)	–
NC(=O)O	0.0024% (inactive)	–
COc1cc(OC)nc(Sc2cccc(Cl)c2C(=O)O)n1	0.157% (inactive)	–
ClC(Cl)C(Cl)Cl	0.0498% (inactive)	–
CCOP(=S)(OCC)SCSc1ccc(Cl)cc1	–	inactive
O=[N+]([O-])c1ccc(CBr)cc1	-0.0739% [at 95.7 µM] (inactive)	–
O=C1c2ccccc2C(=O)c2ccccc21	-0.0547% [at 46 µM] (inactive)	–
COc1ccc(C(=O)N2CCCC2=O)cc1	-0.0364% [at 46 µM] (inactive)	–
COc1cc(C[C@@H](C)N)c(OC)cc1C	-0.0107% [at 95.7 µM] (inactive)	–
Cc1nnc2n1-c1sc(CCC(=O)N3CCOCC3)cc1C(c1ccccc1Cl)=NC2	–	inactive
CCCCc1ccc(O)cc1	-0.0376% (inactive)	–
OC(c1ccccc1)(c1ccccc1)C1CCNCC1	0.0225% [at 18.6 µM] (inactive)	–
Nc1n[nH]c(N)n1	-0.005% [at 95.7 µM] (inactive)	–

— PubChem BioAssay (Tox21)
